Compounds with a hit are over-represented: about 1.1% of the library has one in this group of screens.
FadD28 binding: inhibitors of FadD28 bisubstrate probe binding, primary screen, biochemical, fluorescence polarization, single point. Mycobacterium tuberculosis FadD28 fatty-acid-AMP ligase. inhibition, % at 12.5 µM. 0.22% of 360,000 active; in the data active = inhibition above about 8.5%, passing the limit was not always enough
PrP 5UTR inh: inhibition of PrP 5' UTR reporter expression. cell-based PrP 5' UTR mRNA reporter, plate reader. inhibition, % (concentration not given with the values). AID 488862, 2010. 0.35% of 340,000 active; in the data active = inhibition above about 52%
TcdB inh: TcdB glycohydrolase inhibitors, primary screen, biochemical, single point, plate reader. Toxin B (Clostridioides difficile), P18177. TcdB glycohydrolase enzymatic assay. inhibition, % at 9.99 µM. 0.24% of 350,000 active. AID 652162, 2013; in the data active = inhibition above about 10%
BioA inh: M. tuberculosis BioA enzyme inhibitors, primary screen, biochemical, plate reader, single point, HTS; 7,8-diaminopelargonic acid synthase BioA (Mycobacterium tuberculosis); purified M. tuberculosis BioA enzyme; inhibition, % at 9.99 µM; 0.096% of 360,000 active; AID 602481, 2012; in the data active = inhibition above about 40%
PfHsp40 yeast: rescue of yeast from PfHsp40 toxicity, primary screen, S. cerevisiae, ATP luminescence. 0.68% of 340,000 active. growth rescue, % at 12.5 µM. S. cerevisiae expressing PfHsp40, growth rescue. AID 504582, 2011; in the data active = growth rescue above about 28%, passing the limit was not always enough;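 note: yeast W303a lacking pdr1 and pdr3 grown in galactose medium; growth measured after three days at 30 °C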
Large screens that a line does not name were inactive; ! = not confirmed by another sample.

C=CCC1c2cccc(C(=O)O)c2C(=O)N1c1ccc(Cl)cc1 (centres undefined)	PfHsp40 yeast 133 (no result: TcdB inh)
Clc1cccc(-c2nc(-c3ccccn3)no2)c1	none (no result: TcdB inh)
C[C@@H]1CN([C@@H](C)CO)C(=O)Cc2cc(NC(=O)CCCCCC(=O)Nc3ccccc3N)ccc2O[C@H]1CN(C)C(=O)Nc1ccccc1	none (no result: FadD28 binding, PrP 5UTR inh, BioA inh, PfHsp40 yeast)
Oc1ccccc1N=Nc1ccccc1O	PfHsp40 yeast 31.8 (no result: BioA inh)
Oc1ccc2ccc3[nH]cnc3c2c1	TcdB inh 21
CCOc1ccc(/C=N/NC(=O)c2[nH]c3ccc(C)cc3c2C)cc1	none
COCCNc1oc(/C=C/c2ccccc2)nc1C#N	TcdB inh 12 (no result: BioA inh)
CCOC(=O)c1c(-c2ccc(F)cc2)csc1NC(=O)c1c(-c2ccccc2)noc1C	PfHsp40 yeast 32 (no result: TcdB inh)
CCc1ccc(NC(=O)CSc2ccc(-c3ccccn3)nn2)cc1	PfHsp40 yeast 305.1
Cc1cccc(-c2ccc([C@H]3[C@H]4CN(C(=O)c5ccncc5)CCCCN4[C@H]3CO)cc2)c1	none (no result: FadD28 binding, PrP 5UTR inh, PfHsp40 yeast)
O=C(COC(=O)c1ccc([N+](=O)[O-])o1)NCc1ccc2c(c1)OCO2	PfHsp40 yeast 167.8
COCCN(C(=O)CSc1nncn1-c1ccccc1)c1c(N)n(Cc2ccccc2)c(=O)[nH]c1=O	none (no result: BioA inh)
CO[C@H]1CN(C)C(=O)c2cc(NC(=O)Nc3ccccc3)ccc2OC[C@H](C)NC[C@@H]1C	none (no result: FadD28 binding, PrP 5UTR inh, PfHsp40 yeast)
Nc1cccc(C(=O)OCC(=O)NC2CCCc3ccccc32)c1 (centres undefined)	none (no result: BioA inh)
O=C(CCn1cnc2ccccc21)N/N=C/c1ccccc1O	none
O=C1c2cc(CO)cc(O)c2C(=O)c2c(O[C@@H]3OC(CO)[C@@H](O)[C@@H](O)[C@@H]3O)cccc21 (some centres undefined)	none
CCCNC(=O)N[C@H]1CC[C@H](CCn2cc(-c3cccc(F)c3)nn2)O[C@H]1CO	none (no result: FadD28 binding, PrP 5UTR inh, PfHsp40 yeast)
S=C(Nc1ccc(OCc2ccccc2)cc1)Nc1cccc(Cl)c1Cl	PfHsp40 yeast 67 (no result: TcdB inh)
CCC(c1ccc(O)cc1)C(CC)c1ccc(O)cc1 (centres undefined)	PfHsp40 yeast 85
COc1ccc(-c2ccc3c(c2)C2CC3CCN2C(=O)C2CCCCC2)cc1 (centres undefined)	none
COc1ccc2c3c(n(C)c2c1)[C@H](CO)N(C(C)=O)CC31CN(Cc2nccs2)C1	none (no result: FadD28 binding, PrP 5UTR inh, BioA inh, PfHsp40 yeast)
COc1ccc(S(=O)(=O)N[C@H]2CC[C@@H](CCNC(=O)CN3CCOCC3)O[C@H]2CO)cc1	none (no result: FadD28 binding, PrP 5UTR inh, PfHsp40 yeast)
COc1ccccc1NC(=O)/C=C\C(=O)O	none
FC(F)(F)c1nc(SCc2ccc(Cl)cc2Cl)n[nH]1	PfHsp40 yeast 299.1 (no result: BioA inh)
CCn1cc(C(=O)O)c(=O)c2cc(Br)ccc21	PfHsp40 yeast 33 (no result: TcdB inh)
COc1ccccc1/C=C1\S/C(=N/NC(=O)c2cccc(Br)c2)NC1=O	PfHsp40 yeast 142 (no result: TcdB inh, BioA inh)
O=C(O)c1cccc(-n2sc3ccccc3c2=O)c1	PfHsp40 yeast 52
COc1cccc(/C=N/NC(=O)CSc2cccc3cccnc23)c1	none
Cc1ccc(S(=O)(=O)Nc2ccc3c(c2)C(=O)N([C@H](C)CO)C[C@@H](C)[C@H](CN(C)CC2CC2)O3)cc1	none (no result: FadD28 binding, PrP 5UTR inh, PfHsp40 yeast)
CC(C)NC(=O)N1CC[C@@H]2[C@@H](CO)N(C)c3ccc(-c4cccc(F)c4)cc3[C@@H]21	none (no result: FadD28 binding, PrP 5UTR inh, TcdB inh, PfHsp40 yeast)
CCCCNC(=O)C1CCN(S(=O)(=O)N2CCOCC2)CC1	TcdB inh 10
CCCN(CCC)S(=O)(=O)c1ccc(C(=O)O)cc1	none
CC(C)NC(=O)N1CC[C@@H]2[C@H]1c1cc(-c3ccc(F)cc3)ccc1N(C)[C@H]2CO	TcdB inh 11.8 (no result: FadD28 binding, PrP 5UTR inh, BioA inh, PfHsp40 yeast)
COc1cc(NS(=O)(=O)c2ccc(Nc3nc(-c4cccc([N+](=O)[O-])c4)cs3)cc2)nc(OC)n1	FadD28 binding 17
O=C(O)c1cc(S(=O)(=O)Nc2ccc3cn[nH]c3c2)ccc1Cl	TcdB inh 10.3
CC(=O)OCC(=O)[C@@]12OC(C)(C)O[C@@H]1C[C@H]1[C@@H]3C[C@H](F)C4=CC(=O)C=C[C@]4(C)[C@@]3(F)[C@@H](O)C[C@@]12C	none (no result: FadD28 binding, TcdB inh, PfHsp40 yeast)
CCOC(=O)c1nnn(-c2nonc2N)c1-c1ccccc1Cl	TcdB inh 16.1 (no result: BioA inh)
C[C@@H]1CN([C@@H](C)CO)C(=O)c2cc(NS(C)(=O)=O)ccc2O[C@@H](C)CCCCO[C@@H]1CN(C)Cc1ccc(C(F)(F)F)cc1	none (no result: FadD28 binding, PrP 5UTR inh, TcdB inh, PfHsp40 yeast)
C[C@H](CO)N1C[C@H](C)[C@H](CN(C)Cc2ccccc2)Oc2ncc(-c3cccc(F)c3)cc2C1=O	none (no result: FadD28 binding, PrP 5UTR inh, PfHsp40 yeast)
COc1ccc(Br)cc1C(=O)Nc1ccc(C(=O)O)cc1	none
O=C(Nc1ccc([N+](=O)[O-])cc1)Nc1ccc(OC(F)F)c(Cl)c1	FadD28 binding 12.5 (no result: TcdB inh, BioA inh)
C[C@@H]1CN([C@H](C)CO)C(=O)c2cccc(NC(=O)NC3CCCCC3)c2O[C@H]1CN(C)S(=O)(=O)c1cn(C)cn1	none (no result: FadD28 binding, PrP 5UTR inh, PfHsp40 yeast)
O=C(CSc1nc2ccccc2o1)N/N=C/c1ccco1	none
CCOC(=O)C(CC)/C(C)=N\NC(=O)c1ccccc1O (centres undefined)	PfHsp40 yeast 109.7 (no result: BioA inh)
CCn1c(=O)c(C(=O)NNC(=O)c2ccccc2Cl)c(O)c2ccccc21	PfHsp40 yeast 33.9
O=C(COC(=O)c1ccc(Br)o1)Nc1ncc(Cl)cc1Cl	none (no result: BioA inh)
COc1cc(NS(=O)(=O)c2ccc(C)cc2)c2ncccc2c1	PfHsp40 yeast 542.0 (no result: TcdB inh, BioA inh)
C=CCC1c2cccc(C(=O)O)c2C(=O)N1c1cccc(C)c1 (centres undefined)	PfHsp40 yeast 159

Screening results from PubChem BioAssay.
